Experimental data reported in PubChem BioAssay (NCI).
Compounds without any hit were thinned out: in the full panel of roughly 79,000, 15% have a hit. The source made the active and inactive calls. Cut-off read from the data, not from the text of the source: active = growth inhibition above about 70%; inactive = the rest. Where a SMILES comes first, the peptide text is derived from it. The star is where a group is joined. Boc = CC(C)(C)OC(=O)*; OtBu = CC(C)(C)O*

assay: NCI Yeast Anticancer Drug Screen. Data for the cln2 rad14 strain (AID 165);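 note: 0% = growth equal to vehicle treated cultures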; conditions: S. cerevisiae cln2 rad14 strain, at 50.0 µM, hits give high values
Method in brief: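 Growth inhibition, relative to vehicle-treated controls, is the read-out. The test organism is a yeast strain with defined genetic alterations, cln2 rad14.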

Compound	growth inhibition
C=C(C)CC(O)CCCCC (configuration not stated)	-33.9% (inactive)
CC(=O)OCC1OC(n2cnc(Br)c2[N+](=O)[O-])C(OC(C)=O)C1OC(C)=O (configuration not stated)	14.5% (inactive)
CCCC(=O)OCCOc1ccccc1	7.2% (inactive)
O=c1c2cccnc2cc(-c2ccccc2)n1CCO	4.55% (inactive)
C/C(=N\N=C(\Cc1ccccc1)c1ccccc1)c1ccccc1	-25.2% (inactive)
Nc1cccnc1NCC(O)c1ccccc1 (configuration not stated)	-12.6% (inactive)
C[C@@H]1OC(=O)N2CCCC(=C3SCCCS3)C12 (some centres not stated)	-25.1% (inactive)
CCNC(=O)[B-][N+](C)(C)C	35.4% (inactive)
Cc1cc(NN)c2cc3c(cc2n1)OCO3	-46% (inactive)
CCCCCN(CCCCC)CC(O)c1cc(-c2ccccc2)nc2c(Cl)cc(Cl)cc12 (configuration not stated)	18% (inactive)
CCOc1ccc(N=Cc2cc(Br)ccc2O)cc1	-0.5% (inactive)
O=C1CSC(/C(=C/c2ccccc2)c2nc3ccccc3[nH]2)=N1	16.2% (inactive)
O=C(N/N=C(/c1nc2ccc(Cl)cc2[nH]c1=O)C(O)c1ccc(Cl)cc1Cl)c1ccncc1 (configuration not stated)	-34.6% (inactive)
CCOC(=O)C1=C(O)c2ccccc2S(=O)(=O)N1C (tested in a mixture with another compound)	-18.9% (inactive)
CCCCC(O)(CCCC)CC(C)C	-19.9% (inactive)
COc1ccc(OC)c(NC(=O)C(=O)NNC(=O)c2sc(NNC(C)=O)nc2C)c1	26.5% (inactive)
CCOC(=O)C(CCN(C)C)(CCN(C)C)c1ccccc1	-30.2% (inactive)
COc1cc(NC=C2C(=O)OC(C)(C)OC2=O)c(OC)c(C)c1OC	0.5% (inactive)
CC(C)(C)OC(=O)CC(NC(=O)OC(C)(C)C)C(=O)NC(Cc1ccccc1)C(N)=O (configuration not stated) (Boc-Asp(OtBu)-Phe-NH2; configuration not given here)	35.5% (inactive)
CCOC(=O)C(c1ccccc1)N(CCCN(CC)CC)c1ccccc1 (configuration not stated)	-9.1% (inactive)
CC1(C)OC2(C)CCC1C1C2N1C(=O)Nc1cccc(Cl)c1 (configuration not stated)	-2.45% (inactive)
CC(=O)OCC12CCC(O1)C1C(=O)OC(=O)C12 (configuration not stated)	-3.4% (inactive)

assay: NCI Yeast Anticancer Drug Screen. Data for the bub3 strain (AID 167); conditions: S. cerevisiae bub3 mutant strain, at 50.0 µM, hits give high values
Method in brief: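 Growth of a checkpoint-deficient yeast mutant is measured after compound exposure. Values represent inhibition relative to vehicle.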

Compound	growth inhibition
CC(=O)c1ccc(N=C2C=CC(=O)O2)cc1	-4.65% (inactive)
COc1cc(Br)cc2nc(-c3cccs3)oc12	-8.1% (inactive)
CC(C(O)c1ccc(Cl)cc1)C(O)(C(F)(F)F)C(F)(F)F (configuration not stated)	99% (active)
OC(NN=C1CCCC1)(C(F)(F)Cl)C(F)(F)Cl	-14.2% (inactive)
c1ccc(OC23CC4CC(CC(C4)C2)C3)cc1	-18.8% (inactive)
CCCCC(=O)N/N=C/c1ccccc1OCC	-9.9% (inactive)
CCOC(=O)CC(NC(=O)CC(N)C(=O)O)C(=O)OCC (configuration not stated)	-0.3% (inactive)
CN(C)CCC(C(=O)NCc1ccccc1)C(=O)NCc1ccccc1	-2.55% (inactive)
CCOc1ccc2nc(C)ccc2c1	4.95% (inactive)
CCOc1ccc(-c2nc(-c3oc4ccccc4c(=O)c3OC(C)=O)cs2)cc1	-5.9% (inactive)
Nc1cccc2c1C(=O)c1cccc(N)c1C2=O	8.2% (inactive)
O=[N+]([O-])c1ccc(Sc2c3ccccc3nc3cc(Cl)ccc23)cc1	-20.3% (inactive)
O=c1c(SCc2ccc(Cl)cc2)c(N2CCCCC2)cnn1-c1ccccc1	9.3% (inactive)
Cc1ccc(S(=O)(=O)N/N=C(/c2ccccc2)c2ccsc2C)cc1	41.3% (inactive)
NC1=NN(c2ccccc2)C(=O)C1C(=O)CCC(=O)Nc1cccc(Cl)c1 (configuration not stated)	5.35% (inactive)
CC#CC#C/C=C1/C=CC2(CC=CO2)O1 (configuration not stated)	25.3% (inactive)
NC(=O)C1CCCC1	23.4% (inactive)
O/N=C1/C(=C/c2ccccc2)CCCC1C(NO)c1ccccc1 (configuration not stated)	17.1% (inactive)
C=C(C)CC(O)CCCCC (configuration not stated)	17.3% (inactive)
CC(=O)OCC1OC(n2cnc(Br)c2[N+](=O)[O-])C(OC(C)=O)C1OC(C)=O (configuration not stated)	0.65% (inactive)

Compound	growth inhibition
CCCC(=O)OCCOc1ccccc1	0.8% (inactive)
O=c1c2cccnc2cc(-c2ccccc2)n1CCO	3.3% (inactive)
C/C(=N\N=C(\Cc1ccccc1)c1ccccc1)c1ccccc1	-1.65% (inactive)
Nc1cccnc1NCC(O)c1ccccc1 (configuration not stated)	-11.6% (inactive)
C[C@@H]1OC(=O)N2CCCC(=C3SCCCS3)C12 (some centres not stated)	2.7% (inactive)
CCNC(=O)[B-][N+](C)(C)C	-12.4% (inactive)
Cc1cc(NN)c2cc3c(cc2n1)OCO3	-5.7% (inactive)
CCCCCN(CCCCC)CC(O)c1cc(-c2ccccc2)nc2c(Cl)cc(Cl)cc12 (configuration not stated)	46.5% (inactive)
CCOc1ccc(N=Cc2cc(Br)ccc2O)cc1	1.15% (inactive)
O=C1CSC(/C(=C/c2ccccc2)c2nc3ccccc3[nH]2)=N1	-1.6% (inactive)
O=C(N/N=C(/c1nc2ccc(Cl)cc2[nH]c1=O)C(O)c1ccc(Cl)cc1Cl)c1ccncc1 (configuration not stated)	-3.6% (inactive)
CCOC(=O)C1=C(O)c2ccccc2S(=O)(=O)N1C (tested in a mixture with another compound)	-25.6% (inactive)
CCCCC(O)(CCCC)CC(C)C	-16.7% (inactive)
COc1ccc(OC)c(NC(=O)C(=O)NNC(=O)c2sc(NNC(C)=O)nc2C)c1	61% (inactive)
CCOC(=O)C(CCN(C)C)(CCN(C)C)c1ccccc1	-13% (inactive)
COc1cc(NC=C2C(=O)OC(C)(C)OC2=O)c(OC)c(C)c1OC	-22.9% (inactive)
CC(C)(C)OC(=O)CC(NC(=O)OC(C)(C)C)C(=O)NC(Cc1ccccc1)C(N)=O (configuration not stated) (Boc-Asp(OtBu)-Phe-NH2; configuration not given here)	13.5% (inactive)
CCOC(=O)C(c1ccccc1)N(CCCN(CC)CC)c1ccccc1 (configuration not stated)	5.15% (inactive)
CC1(C)OC2(C)CCC1C1C2N1C(=O)Nc1cccc(Cl)c1 (configuration not stated)	-7.9% (inactive)
CC(=O)OCC12CCC(O1)C1C(=O)OC(=O)C12 (configuration not stated)	-11.1% (inactive)
